Legend:
[1] = test system: Vero E6 infected with SARS-CoV-2; experiment: morphology score (similarity to uninfected cells); higher = more like uninfected cells; details: 24 h
[2] = test system: Vero E6 infected with SARS-CoV-2; experiment: SARS-CoV-2 infection rate relative to infected DMSO; higher = more infection, active = 60 or less; details: 24 h

For COCCN1CCC(C(=O)NO)(S(=O)(=O)c2ccc(Oc3ccc(OC(F)(F)F)cc3)cc2)CC1 (10 µM), the morphology score [1] was 0.0474 and the SARS-CoV-2 infection rate [2] was 110% (inactive).

In the case of NC(N)=O [urea] (10 µM), the morphology score [1] is reported as -0.168 and the SARS-CoV-2 infection rate [2] is reported as 114% (inactive).

In the case of CCOc1cccc(NC(=O)c2ccc(N3CCCC3)c(C(F)(F)F)c2)c1 (10 µM), the morphology score [1] is reported as 0.0793 and the SARS-CoV-2 infection rate [2] is reported as 102% (inactive).

With O=C(O)C[C@H](O)C[C@H](O)/C=C/c1c(C2CC2)nc2ccccc2c1-c1ccc(F)cc1 [pitavastatin] (10 µM) the morphology score [1] was -0.127 and the SARS-CoV-2 infection rate [2] was 115% (inactive).

For CCOC(=O)[C@H](CCc1ccccc1)N[C@@H](C)C(=O)N(CC(=O)O)C1Cc2ccccc2C1 [delapril] (10 µM), the morphology score [1] was -0.0271 and the SARS-CoV-2 infection rate [2] was 108% (inactive).

With O=C(O)CCC(=O)c1ccc(-c2ccccc2)cc1 [fenbufen] (10 µM) the morphology score [1] was -0.0471 and the SARS-CoV-2 infection rate [2] was 104% (inactive).

With CN(C)C(=O)Oc1cccc([N+](C)(C)C)c1 [neostigmine] (10 µM) the morphology score [1] was -0.107 and the SARS-CoV-2 infection rate [2] was 112% (inactive).

In the case of Cn1nnnc1SCC1=C(C(=O)O)N2C(=O)[C@@H](NC(=O)[C@H](OC=O)c3ccccc3)[C@H]2SC1 [cefamandole-nafate] (10 µM), the morphology score [1] is reported as 0.0598 and the SARS-CoV-2 infection rate [2] is reported as 102% (inactive).

For COc1cc([S+](C)[O-])ccc1-c1nc2cccnc2[nH]1 (centres undefined) [sulmazole] (10 µM), the morphology score [1] was 0.165 and the SARS-CoV-2 infection rate [2] was 98.5% (inactive).

In the case of O=C1N=C2SCCN2C(=O)C1Cc1ccc(Cl)cc1 (centres undefined) [nuclomedone] (10 µM), the morphology score [1] is reported as 0.238 and the SARS-CoV-2 infection rate [2] is reported as 99% (inactive).

For O=C(Nc1cc(C(F)(F)F)ccc1O)Nc1cc(C(F)(F)F)ccc1O (10 µM), the morphology score [1] was 0.119 and the SARS-CoV-2 infection rate [2] was 104% (inactive).

In the case of O=C1NC(c2cccc([N+](=O)[O-])c2)=CCN1c1ccccc1O [icilin] (10 µM), the morphology score [1] is reported as 0.0675 and the SARS-CoV-2 infection rate [2] is reported as 100% (inactive).

With Cc1cc(C(=CNc2ccc(Cl)cc2)C(=O)Nc2ccc(Cl)cc2)on1 (10 µM) the morphology score [1] was 0.005 and the SARS-CoV-2 infection rate [2] was 103% (inactive).

For CCCN(CCC)C(=O)C1=Cc2ccc(-c3ccc(C(=O)N4CCCC4)cc3)cc2N=C(N)C1 [motolimod] (10 µM), the morphology score [1] was 0.14 and the SARS-CoV-2 infection rate [2] was 93% (inactive).

For CCOc1cc(OCC)c(C(=O)CCC(=O)O)cc1OCC [trepibutone] (10 µM), the morphology score [1] was -0.0558 and the SARS-CoV-2 infection rate [2] was 106% (inactive).

In the case of CC(C)(C)C(=O)C(Oc1ccc(Cl)cc1)n1ccnc1 (centres undefined) [climbazole] (10 µM), the morphology score [1] is reported as 0.217 and the SARS-CoV-2 infection rate [2] is reported as 91.5% (inactive).

NCCCC[C@@H]1NC(=O)[C@@H](Cc2c[nH]c3ccccc23)NC(=O)[C@H](c2ccccc2)NC(=O)[C@@H]2C[C@@H](OC(=O)NCCN)CN2C(=O)[C@H](Cc2ccccc2)NC(=O)[C@H](Cc2ccc(OCc3ccccc3)cc2)NC1=O [pasireotide] (10 µM) was tested, and the morphology score [1] was -0.0469 and the SARS-CoV-2 infection rate [2] was 104% (inactive).

COC(=O)[C@H](CC(C)C)NC(=O)c1ccc(NC[C@@H](N)CS)cc1-c1cccc2ccccc12 (10 µM) was tested, and the morphology score [1] was -0.445 and the SARS-CoV-2 infection rate [2] was 115% (inactive).

With N#C/C(=C1/SCC(c2ccccc2Cl)S1)n1ccnc1 (centres undefined) [lanoconazole] (10 µM) the morphology score [1] was 0.0956 and the SARS-CoV-2 infection rate [2] was 99.5% (inactive).

With C=CC(=O)Nc1cccc(Nc2nc(Nc3ccc(N4CCN(C(C)=O)CC4)cc3OC)ncc2C(F)(F)F)c1 [rociletinib] (10 µM) the morphology score [1] was -0.408 and the SARS-CoV-2 infection rate [2] was 106% (inactive).

For C[N+]12CCC(CC1)C(OC(=O)C(O)(c1ccccc1)c1ccccc1)C2 (centres undefined) [clidinium] (10 µM), the morphology score [1] was -0.064 and the SARS-CoV-2 infection rate [2] was 95% (inactive).

With CC(=O)NC1N=C(c2ccccc2)c2ccccc2NC1=O (centres undefined) (10 µM) the morphology score [1] was 0.189 and the SARS-CoV-2 infection rate [2] was 105% (inactive).
